In PubChem BioAssay AID1159580 (chemical genetic matrix, 2015):
“And” between values parts separate entries of the source, which are not always exact repeats. Equal values may be shown once. The campaign covered roughly 5,500 compounds. About 2,000 (36%) were called active. Roughly 18% stayed inconclusive and do not appear here. Rule as the data show it: active = normalized growth mostly below about 0.91 (no sharp cut-off); inconclusive = no clear call, values can overlap the other calls; inactive = mostly above about 0.92. The list shows a part of the results.

Test: chemical genetic growth profiling, strain panel (AID 1159580);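 also: tested at 20 µM; growth read once vehicle control cultures reached saturation at 30 °C; 1 = growth at the plate median or of vehicle wells; lower values mean less growth of the strain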
Details: S. cerevisiae deletion strains, growth OD

Measured: normalized growth

O=c1cccc2n1C[C@H]1CNCC2C1
inactive: locus YAL021C, strain ccr4, stronger effect = lower value 1 | locus YAL026C, strain drs2, stronger effect = lower value 1.01 | locus YAL030W, strain snc1, stronger effect = lower value 1.01 | locus YBL061C, strain skt5, stronger effect = lower value 1.01 | locus YBR009C, strain hhf1, stronger effect = lower value 0.982 | locus YBR021W, strain FUR4, stronger effect = lower value 1.03 | locus YBR023C, strain chs3, stronger effect = lower value 0.999 | locus YBR171W, strain sec66, stronger effect = lower value 0.997 | locus YBR229C, strain ROT2, stronger effect = lower value 1 | locus YBR231C, strain swc5, stronger effect = lower value 1.02 | locus YBR279W, strain paf1, stronger effect = lower value 1 | locus YCL011C, strain gbp2, stronger effect = lower value 0.99 | locus YCL016C, strain dcc1, stronger effect = lower value 0.973 | locus YCL029C, strain bik1, stronger effect = lower value 0.985 | locus YCL061C, strain MRC1, stronger effect = lower value 0.987 | locus YCL069W, strain vba3, stronger effect = lower value 1 | locus YCR088W, strain abp1, stronger effect = lower value 1 | locus YDL005C, strain med2, stronger effect = lower value 1.01 | locus YDL035C, strain GPR1, stronger effect = lower value 0.988 | locus YDL040C, strain nat1, stronger effect = lower value 1.01 | locus YDL074C, strain BRE1, stronger effect = lower value 0.984 | locus YDL101C, strain DUN1, stronger effect = lower value 1.01 | locus YDL134C, strain PPH21, stronger effect = lower value 1.03 | locus YDL185W, strain tfp1, stronger effect = lower value 0.955 | locus YDL192W, strain arf1, stronger effect = lower value 0.987 | locus YDR001C, strain nth1, stronger effect = lower value 1.01 | locus YDR069C, strain doa4, stronger effect = lower value 1.01 | locus YDR101C, strain arx1, stronger effect = lower value 0.966 | locus YDR137W, strain rgp1, stronger effect = lower value 1.02 | locus YDR150W, strain NUM1, stronger effect = lower value 1 | locus YDR159W, strain sac3, stronger effect = lower value 1 | locus YDR162C, strain NBP2, stronger effect = lower value 1.01 | locus YDR195W, strain ref2 0.999 | locus YDR297W, strain sur2, stronger effect = lower value 0.999 | locus YDR318W, strain mcm21, stronger effect = lower value 0.996 | locus YDR334W, strain swr1, stronger effect = lower value 0.999 | locus YDR335W, strain msn5, stronger effect = lower value 1.01 | locus YDR388W, stronger effect = lower value 0.992 | locus YDR392W, strain spt3, stronger effect = lower value 0.899 | locus YDR502C, strain sam2, stronger effect = lower value 1 | locus YEL003W, strain gim4, stronger effect = lower value 1 | locus YEL037C, strain rad23, stronger effect = lower value 1.01 | locus YEL061C, strain CIN8 (second series), stronger effect = lower value 1.01 | locus YEL061C, strain CIN8, stronger effect = lower value 1.01 | locus YER015W, strain faa2, stronger effect = lower value 1.01 | locus YER016W, strain bim1, stronger effect = lower value 1.01 | locus YER110C, stronger effect = lower value 0.974 | locus YER111C, strain swi4, stronger effect = lower value 0.985 | locus YER155C, strain BEM2 (second series), stronger effect = lower value 0.974 | locus YER155C, strain BEM2, stronger effect = lower value 1 | locus YER167W, strain BCK2, stronger effect = lower value 1 | locus YFR010W, strain ubp6, stronger effect = lower value 1.02 | locus YGL078C, strain dbp3, stronger effect = lower value 0.982 | locus YGL086W, strain mad1, stronger effect = lower value 0.965 | locus YGL167C, strain pmr1, stronger effect = lower value 0.994 | locus YGL173C, strain kem1, stronger effect = lower value 0.998 | locus YGL227W, strain vid30, stronger effect = lower value 1.01 | locus YGL240W, strain doc1, stronger effect = lower value 1.05 | locus YGL248W, strain PDE1, stronger effect = lower value 1.03 | locus YGL253W, strain hxk2, stronger effect = lower value 1.01 | locus YGR078C, strain PAC10, stronger effect = lower value 1.03 | locus YGR135W, strain pre9, stronger effect = lower value 1.02 | locus YGR252W, strain gcn5, stronger effect = lower value 1.1 | locus YHR013C, strain ard1, stronger effect = lower value 0.98 | locus YHR027C, strain rpn1, stronger effect = lower value 1.01 | locus YHR030C, strain SLT2, stronger effect = lower value 0.997 and 1.01 | locus YHR079C, strain IRE1 (second series), stronger effect = lower value 0.966 | locus YHR079C, strain IRE1, stronger effect = lower value 1.04 | locus YHR094C, strain hxt1, stronger effect = lower value 0.995 | locus YHR129C, strain ARP1, stronger effect = lower value 1 | locus YHR142W, strain chs7, stronger effect = lower value 0.991 | locus YHR200W, strain rpn10, stronger effect = lower value 0.979 | locus YIL066C, strain RNR3, stronger effect = lower value 1.02 | locus YIL073C, strain SPO22, stronger effect = lower value 0.947 | locus YIL125W, strain kgd1, stronger effect = lower value 0.987 | locus YIR030C, strain dcg1, stronger effect = lower value 0.992 | locus YJL092W, strain hpr5, stronger effect = lower value 1 | locus YJL095W, strain BCK1 (second series), stronger effect = lower value 1 | locus YJL095W, strain BCK1, stronger effect = lower value 1.07 and 1.01 | locus YJL115W, strain asf1, stronger effect = lower value 0.998 | locus YJL129C, strain trk1, stronger effect = lower value 1 | locus YJL134W, strain LCB3, stronger effect = lower value 0.999 | locus YJL154C, strain vps35, stronger effect = lower value 0.997 | locus YJL164C, strain tpk1, stronger effect = lower value 1 | locus YJL166W, strain qcr8, stronger effect = lower value 0.98 | locus YJL168C, strain set2, stronger effect = lower value 0.984 | locus YJL187C, strain SWE1 (second series), stronger effect = lower value 1.01 | locus YJL187C, strain SWE1, stronger effect = lower value 1.01
